High-throughput results (PubChem)
PAX8 inh HTS – lowers PAX8-driven luciferase in RMG-I cells; RMG-I TPO-luciferase reporter, SteadyGlo, 24 h; inhibition, % at 12.6 µM; 360,000 tested, 1.2% active; AID 652154;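 active = mean replicate inhibition at least 60% with every replicate also reaching 60%; inconclusive = only one of the two criteria is met; inactive = mean below 60% and not all replicates reaching 60%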;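 also: luciferase light reporting Pax8 driven TPO promoter activity; plate controls were median of neutral control wells for no effect and mitoxantrone controls for full effect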
LGR2 inh – Drosophila LGR2 receptor signaling inhibition; HEK293 LGR2, CRE-luciferase, bursicon-stimulated, 4 h; inhibition, % at 9.99 µM; 380,000 tested, 0.35% active; AID 720647;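 active = drop in luminescence signal, shown as inhibition above about 50% in the replicate tests, limit read from the data, passing the limit was not always enough; inconclusive = probably only some replicates passing the limit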;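 also: agonist challenge used bursicon conditioned medium at about half maximal strength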
Shn3 3UTR inh – Schnurri-3 reporter inhibition in Clone20 osteoblasts; Clone20 osteoblast Shn3 3'UTR firefly luciferase, 24 h; inhibition, % at 12.5 µM; 360,000 tested, 0.52% active; AID 588674;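 active = mean inhibition of at least 75% with every replicate also reaching 75%; inconclusive = mean inhibition at least 75% but some replicate below; inactive = mean inhibition below 75%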;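 also: 0% = median of neutral control wells and 100% = pilot-screen positive control compound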
EWS-Fli inh – EWS/Fli transcriptional activity inhibition; A673 NR0B1-luciferase reporter, viability-normalised; inhibition, % at 12.6 µM; 350,000 tested, 0.67% active; AID 651661;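 active = mean inhibition of at least 50% after viability correction, with every replicate also passing that limit; inconclusive = mean reaches 50% but only one of two replicates passes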;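 also: firefly luciferase signal divided by Alamar Blue viability fluorescence both relative to DMSO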
CF NFkB inh – blocks PAF-induced NF-kB reporter in cystic fibrosis cells. 360,000 tested, 0.86% active. KKLEB NF-kB-GFP reporter, GFP fluorescence overnight. inhibition, % at 5 µM;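 active = at least 50% inhibition at 5 µM, scaled per plate between neutral and stimulator controls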;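 also: PAF is a Pseudomonas aeruginosa culture filtrate used as stimulus; plate controls were PAF-stimulated DMSO wells for no effect and unstimulated DMSO wells for full effect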
KKLEB cytotox – CF airway cell cytotoxicity counter-screen; 360,000 tested, 0.36% active; AID 602141; activity change (cytotoxicity), % at 5 µM; KKLEB CF airway cells viability, ATPlite luminescence, overnight; hits give low values; cells stimulated with P. aeruginosa culture filtrate;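 active = corrected activity change at or below -50% at 5 µM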
Numbers without * were called inactive; ? = inconclusive; . = no result shown. Rows were chosen to be rich in hits. Some 2% of all compounds tested hit in one or more screens of this group.

SMILES	PAX8 inh HTS	LGR2 inh	Shn3 3UTR inh	EWS-Fli inh	CF NFkB inh	KKLEB cytotox
COc1ccc(CN2CC3(CCN(C(=O)C4CC4)CC3)c3c(n(C)c4cc(OC)ccc34)[C@H]2CO)cc1	4	-7	.	4	.	.
C[C@H]1CCCCO[C@@H](CN(C)C(=O)Nc2ccc(F)cc2)[C@@H](C)CN([C@@H](C)CO)C(=O)c2cc(NS(=O)(=O)c3ccc(Cl)cc3)ccc2O1	-7	4	.	6	.	.
COc1ccc(C)cc1N=Nc1ccc(O)c2ncccc12	59	30	90*	13	10	-7
C[C@@H]1CN([C@@H](C)CO)C(=O)Cc2cc(NC(=O)C3CC3)ccc2O[C@H]1CN(C)Cc1ccc(C(=O)O)cc1	.	-5	.	-6	.	.
C[C@@H]1CN([C@@H](C)CO)C(=O)c2cc(NC(=O)Nc3ccc(C(F)(F)F)cc3)ccc2O[C@@H](C)CCCCO[C@@H]1CN(C)Cc1ccc(C(F)(F)F)cc1	-21	5	.	-7	.	.
CN(C)CC(=O)N1[C@H](CO)[C@@H](c2ccccc2-c2ccccc2F)[C@@H]1C#N	.	-6	.	-2	.	.
O=C(C[C@@H]1C[C@@H]2c3cc(NC(=O)Nc4ccc(C(F)(F)F)cc4)ccc3O[C@@H]2[C@@H](CO)O1)NCc1ccc(Cl)cc1	20	-15	.	-2	.	.
COCCN(C(=O)COC(=O)C1CCC(C(C)(C)C)CC1)c1c(N)n(Cc2ccccc2)c(=O)[nH]c1=O (centres undefined)	18	0	88*	13	9	0
O=C1C(Cl)=C(NCc2ccco2)C(=O)c2ccccc21	0	-67	-5	-6	74*	0
O=C(C[C@@H]1C[C@H]2c3cc(NC(=O)c4ccc5c(c4)OCO5)ccc3O[C@H]2[C@H](CO)O1)NCc1ccc(Oc2ccccc2)cc1	13	22	.	6	.	.
COc1ccc(-c2nc(C(N)=O)c3[nH]c(=O)n(-c4cccc(Cl)c4)c3n2)cc1OC	.	.	1	.	-52	-5
CCOC(=O)c1[nH]c(C)c(C(=O)OCC(=O)NC(C)c2ccc(F)cc2)c1C (centres undefined)	28	12	9	54*	5	-37
CN(C)c1ncnc2c1nnn2C1OC(CO)C(O)C1O (centres undefined)	91*	5	-31	26	12	-10
COc1ccc(S(=O)(=O)N2CCCCN3[C@H](CO)[C@H](c4ccc(C#CC(C)C)cc4)[C@H]3C2)cc1	77*	8	.	35	.	.
CCN(CC)c1ccc2c(cc1=O)[C@@H](NC)CCc1cc(OC)c(OC)c(OC)c1-2	98*	-1	33	60*	42	-9
COc1cc(OC)cc(C(=O)O/N=C(\N)c2ccccn2)c1	-11	.	-170	-75	-4	9
O=C(C[C@@H]1C[C@@H]2c3cc(NS(=O)(=O)c4ccc(F)cc4)ccc3O[C@@H]2[C@@H](CO)O1)NCc1ccc(Oc2ccccc2)cc1	106*	46	.	36	.	.
COc1cc(C=CC(=O)c2cc(OC)c(OC)c(OC)c2)cc(OC)c1OC	96*	57*	62	26	24	7
C[C@@H]1CCCCO[C@H](CN(C)C(=O)NC2CCCCC2)[C@H](C)CN([C@@H](C)CO)C(=O)c2cc(NC(=O)Nc3ccc(C(F)(F)F)cc3)ccc2O1	71*	15	.	3	.	.
COc1ccc(C(=O)Nc2nc3ccccc3[nH]2)cc1	?	90*	17	76*	11	-29
CCCCCCCCCn1c2c(c(=N)c3c1CCC3)CCCC2	.	.	92*	.	46	-56*
N#Cc1ccccc1COc1ccc(/C=C/C(=O)O)cc1	-6	-15	42	58*	3	-6
COc1cc2c(c(OC)c1OC)-c1ccc(NC(=O)c3ccc(F)cc3)c(=O)cc1[C@@H](NC(C)=O)CC2	0	-4	14	43	16	-6
C[C@H](CO)N1C[C@H](C)[C@H](CN(C)S(=O)(=O)c2ccc(F)cc2)OCCCC[C@H](C)Oc2ccc(NC(=O)Nc3ccc(F)cc3)cc2C1=O	76*	8	.	2	.	.
O=[N+]([O-])c1ccc(O)c2cccnc12	11	.	12	0	8	5
SMILES	PAX8 inh HTS	LGR2 inh	Shn3 3UTR inh	EWS-Fli inh	CF NFkB inh	KKLEB cytotox
COc1cc2c(cc1OC)C(=O)N1[C@H]3c4cc(Cl)ccc4OC[C@@H]3[C@H](c3ccccc3)[C@]1(C)C(=O)N2	26	-2	0	56*	10	1
Cc1cc(N2CCN(C)CC2)ccc1NC(=O)c1c2c(nc3ccccc13)CCN(Cc1ccccc1)C2	.	.	39	.	10	-76*
COc1cccc(-c2cc(NC=O)c3ncc(-c4cccc(C(=O)N(C)C)c4)n3c2)c1	40	-5	5	14	16	-12
COc1cc2c(cc1NC(=O)c1ccccc1-c1ccccc1C(=O)O)-c1ccccc1C2	20	15	-12	7	21	-11
CCOC(=O)c1ccc(N=Nc2c(C)[nH]n(-c3ccccc3)c2=O)cc1	12	14	9	21	-28	0
COc1ccc(N2CC(C(=O)N/N=C/c3ccc(C)cc3)CC2=O)cc1 (centres undefined)	20	3	17	60*	11	-26
O=C(C[C@@H]1CC[C@@H](NS(=O)(=O)c2ccc(F)cc2)[C@H](CO)O1)NCc1ccccc1F	.	2	.	-5	.	.
OC[C@H]1CC[C@@H]2O[C@H](CCc3ccc(C#Cc4ccccc4)cc3)[C@@H](n3cc(-c4ccccc4)nn3)C[C@@H]2O1	15	.	.	3	.	.
Cc1ccc2ccc(C(Nc3ccccc3)c3ccccc3)c(O)c2n1 (centres undefined)	70*	-48	.	-15	.	.
C[C@@H]1CN([C@H](C)CO)C(=O)CCCn2cc(nn2)CO[C@@H]1CN(C)Cc1ccc2c(c1)OCCO2	.	-6	.	-3	.	.
Cc1ccc(S(=O)(=O)Nc2ccc3c(c2)CC(=O)N([C@H](C)CO)C[C@H](C)[C@@H](CN(C)S(=O)(=O)c2c(C)noc2C)O3)cc1	-23	2	.	4	.	.
CC[C@@]1(c2ccccc2OC)ON(c2ccccc2C(F)(F)F)C1=O	60	?	-5	6	59*	4
COc1ccccc1-c1c(-c2ccc(O)cc2O)n[nH]c1C(F)(F)F	14	10	91*	8	-21	7
CCOc1ccc(CCN2C(=S)N([C@@H](CC(C)C)CN3CCC[C@@H]3CN3C(=S)NC[C@@H]3CC(C)C)C[C@@H]2Cc2ccc(O)cc2)cc1	57	0	6	3	36	-8
COc1cccc2c1C(CCCC(=O)O)CCC2 (centres undefined)	-13	2	-21	2	15	2
O=C1C=CCCN1C(=O)/C=C/c1ccccc1Cl	-3	.	.	62*	.	.
C[C@@H]1CN([C@@H](C)CO)C(=O)Cc2cc(NC(=O)Nc3ccc(C(F)(F)F)cc3)ccc2O[C@H]1CN(C)Cc1ccc(Cl)c(Cl)c1	104*	13	.	67*	.	.
Cc1ccc(NC(=O)Cc2ccc(Cl)cc2)cc1S(=O)(=O)N1CCCCCC1	26	16	38	19	5	3
Cc1ccccc1Cn1cc(NC(=O)c2cc(-c3cccs3)on2)cn1	.	-6	-16	.	46	-54*
CCOC(=O)[C@]12CCCC=C1N(Cc1ccccc1)C(=O)[C@H](CC(=O)N1CCN(C(=O)c3ccco3)CC1)C2	71*	21	.	-8	.	.
C#CCN(C[C@H]1[C@H](OC(=O)Nc2cccs2)[C@H](OC(=O)Nc2cccs2)CN(C(=O)OC(C)C)N1C(=O)OC(C)C)S(=O)(=O)c1ccc(C)cc1	?	12	.	26	.	.
COc1ccc(-c2coc3c(C(=O)NCc4ccc(OC)c(OC)c4)cccc23)c(C)c1	51	7	90*	10	19	-15
CC(=O)Nc1sc(C)c(C)c1C(=O)OCC(=O)N(CC(C)C)c1c(N)n(Cc2ccccc2)c(=O)[nH]c1=O	-11	12	66	63*	83*	-96*
COc1ccc(S(=O)(=O)Nc2ccc3c(c2)C(=O)N([C@@H](C)CO)C[C@@H](C)[C@@H](CN(C)C(=O)Nc2ccc(C(F)(F)F)cc2)OCCCC[C@H](C)O3)cc1	9	19	.	2	.	.
COc1ccc2c3c(n(C)c2c1)[C@@H](CO)N(C(C)=O)CC31CN(S(=O)(=O)c2ccccc2)C1	.	9	.	-9	.	.
COc1ccc(-c2c(-c3ccc(O)cc3O)n[nH]c2C(F)(F)F)cc1	-6	-5	17	4	-8	0
